Data on 97 compounds can be found in PubChem BioAssay AID1903 (Southern Research Specialized Biocontainment Screening …, 2009).

Out of some 310,000 compounds screened, about 1,200 (0.39%) were called active. The rule behind the calls is not given here. Only a sample is shown. Entries with a potency or affinity are not part of this list.

This assay deals with Large T antigen (Simian virus 40) (UniProt P03070). Kind of assay: SV40 large T antigen inhibitors, biochemical (AID 1903). Conditions: SV40 large T antigen ATPase/helicase inhibition assay; at 20 µM; hits give high values.
Sequence of Large T antigen (Simian virus 40) (P03070 whole entry, looked up): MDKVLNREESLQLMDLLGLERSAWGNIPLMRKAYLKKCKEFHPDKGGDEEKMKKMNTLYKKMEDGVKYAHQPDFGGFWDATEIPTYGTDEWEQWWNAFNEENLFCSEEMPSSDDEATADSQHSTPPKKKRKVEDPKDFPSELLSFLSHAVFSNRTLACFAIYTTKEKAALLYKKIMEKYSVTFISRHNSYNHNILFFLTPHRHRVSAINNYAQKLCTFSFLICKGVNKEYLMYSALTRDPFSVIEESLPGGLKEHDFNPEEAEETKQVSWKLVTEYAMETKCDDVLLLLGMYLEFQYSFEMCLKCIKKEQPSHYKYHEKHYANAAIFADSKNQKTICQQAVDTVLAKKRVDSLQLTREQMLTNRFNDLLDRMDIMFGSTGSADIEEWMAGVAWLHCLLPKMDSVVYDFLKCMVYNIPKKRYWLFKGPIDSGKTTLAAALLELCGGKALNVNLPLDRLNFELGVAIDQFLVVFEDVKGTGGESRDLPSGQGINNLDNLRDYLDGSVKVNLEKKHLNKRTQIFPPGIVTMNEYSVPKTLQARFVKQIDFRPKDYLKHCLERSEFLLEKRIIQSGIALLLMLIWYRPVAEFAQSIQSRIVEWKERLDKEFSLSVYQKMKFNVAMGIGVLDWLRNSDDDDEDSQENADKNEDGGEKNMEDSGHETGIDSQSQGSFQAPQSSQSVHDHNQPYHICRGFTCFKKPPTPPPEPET
As usually defined, the inhibition is the drop in the measured response relative to a control, in per cent. With `COc1ccc(C2C(C(=O)Nc3ccc(OC)c(OC)c3)c3ccccc3C(=O)N2C)cc1` (configuration not stated), the inhibition was 5.35% (inactive).
Take `CCOC(=O)c1ccc(NC(=O)CN2CCN(Cc3ccccc3)CC2)cc1`: the inhibition is -0.24% (inactive).
Take `O=C1NC(=O)/C(=C\c2cn(Cc3ccccc3F)c3ccccc23)N1`: the inhibition is 8.29% (inactive).
As to `C/C(Cn1nc([N+](=O)[O-])cc1C)=N\NC(=O)c1ccc(C(C)(C)C)cc1`, the inhibition was 9.13% (inactive).
`C/C(=N\NC(=O)Cc1ccc(F)cc1)c1ccc(O)cc1`: the inhibition is 36.9% (inactive).
As for `COc1cc(/C(C)=N/NC(=O)CN2CCN(S(=O)(=O)c3ccc(C)cc3)CC2)ccc1O`, the inhibition was 20.9% (inactive).
With `COc1ccc(C(=O)N/N=C(\C)Cn2nc([N+](=O)[O-])cc2C)cc1` the figure was 8.1% (inactive); with `C/C(=N\NC(=O)CCc1c(C)n[nH]c1C)c1ccc([N+](=O)[O-])cc1`, 3.31% (inactive).
With `COc1cc(C(=O)N/N=C(\C)c2ccc(NC(=O)Cc3ccccc3)cc2)ccc1O` the figure was 37.2% (inactive); with `COc1ccc(-c2noc(Cc3ccccc3OC)n2)cc1`, 5.97% (inactive); with `CCOc1ccccc1C(=O)NCC(=O)N(C)Cc1cccnc1`, 0.45% (inactive).
As for `CC1CCc2cc(F)ccc2N1C(=O)c1cc2nc(-c3ccco3)cc(C(F)(F)F)n2n1` (configuration not stated), the figure is 0.153% (inactive); as for `Cc1ccc(-c2cc(O)cc3sc(=O)oc23)cc1C`, 9.82% (inactive).
As to `O=c1oc2c(-c3cccc(F)c3)cc(O)cc2s1`, the inhibition was 6.75% (inactive).
Take `Cc1cc(NC(=O)CSc2nnc3c(C)cc4ccccc4n23)no1`: the inhibition was 23.4% (inactive).
As for `CCc1cccc(C)c1NC(=O)CCCSc1nc2ccccc2s1`, the inhibition was 3.33% (inactive).
With `COc1ccccc1-n1c(CNc2ccc(F)cc2)nnc1SCC(=O)Nc1cc(C)on1` the figure was 25.1% (inactive); with `COc1ccc(NCc2nnc(SCC(=O)Nc3ccc(OC)cc3)n2C)cc1`, 9.42% (inactive); with `COc1ccc(NCc2nnc(SCC(=O)c3ccc(OC)cc3)n2C)cc1`, 21.2% (inactive).
Regarding `CCOc1ccc(NCc2nnc(SCC(=O)Nc3cc(C)on3)n2-c2ccccc2OC)cc1`, the inhibition is 15.1% (inactive).
In the case of `CS(=O)(=O)N1CCc2cc(S(=O)(=O)N3CCCCC3)ccc21`, the inhibition was 11.4% (inactive).
Consider `COc1ccc(C(C)=O)cc1COc1ccc(Cl)cc1Cl`, for which the inhibition is 1.32% (inactive).
`Cc1ccc(S(=O)(=O)N(CC(=O)Nc2cccnc2)c2cccc(Br)c2)cc1`: the inhibition was 14.9% (inactive).
In the case of `Cc1cc(C)nc(Nc2ccc(O)cc2)n1`, the inhibition is 45.6% (inactive).
On to `Cc1cc(C)nc(Nc2ccc(C(=O)O)cc2)n1`, for which the inhibition is 3.63% (inactive).
Consider `Oc1ccc(Nc2nc3ccccc3nc2Nc2ccc(O)cc2)cc1`, for which the inhibition is 35% (inactive).
As for `Oc1ccc(Nc2nnc(-c3ccc(O)cc3)c3ccccc23)cc1`, the inhibition is 20.3% (inactive).
On to `O=C(OC1CCCCC1=O)c1cccc(S(=O)(=O)N2CCOCC2)c1` (configuration not stated), for which the inhibition is 1.22% (inactive).
On to `CC(=O)Nc1cccc(-c2csc(NCc3ccco3)n2)c1`, for which the inhibition is 13.3% (inactive).
With `CCOC(=O)C1=C(C)Nc2nc(C)nn2C1c1cc(OC)ccc1OC` (configuration not stated), the inhibition is 5.76% (inactive).
For `Nc1cccc2c3c(oc12)CCCC3`, the inhibition was 4.56% (inactive).
With `O=C(Nc1ccc(-c2ccc3nncn3n2)cc1)C1CCCC1`, the inhibition is 0.86% (inactive).
In the case of `CCC(C)N(C(=O)COC(=O)c1ccccc1SCC(=O)N1CCCC1)C1CCS(=O)(=O)C1` (configuration not stated), the inhibition is 1.39% (inactive).
For `c1ccc(Cn2nnnc2CN2CCN(c3ncccn3)CC2)cc1`, the inhibition was 0.78% (inactive).
With `CCCc1cc(C(N)=O)c(NC(=O)c2cc(C)on2)s1`, the inhibition is 8.78% (inactive).
Regarding `Cc1csc(C(=O)NCC(=O)NNC(=O)c2cccc(Cl)c2)c1`, the inhibition is 0.72% (inactive).
`CCn1nc(C(=O)Nc2nc3ccc(C)cc3s2)c2ccccc2c1=O`: the inhibition was 0.39% (inactive).
As to `COc1cc(/C=N/NC(=O)NC23CC4CC(CC(C4)C2)C3)ccc1O`, the inhibition is 26.5% (inactive).
For the compound `COc1cc(/C=N/NC(=O)CC(=O)NC2CCCCC2)ccc1O`, the inhibition was 26.4% (inactive).
With `COc1cc(/C=N/NC(=O)NC2CCCCC2)cc(OC)c1O` the figure was 31.1% (inactive); with `COc1cc(/C=N/NC(=O)C2c3ccccc3Oc3ccccc32)ccc1O`, 13.3% (inactive); with `COc1ccc(C(CNC(=O)c2ccc(S(=O)(=O)Nc3ccc(F)cc3)cc2)N(C)C)cc1` (configuration not stated), -1% (inactive).
`CC(=O)Nc1ccc(S(=O)(=O)NCCC(=O)OCC(=O)N2CCN(C(=O)c3ccco3)CC2)cc1`: the inhibition is 2.76% (inactive).
As for `COc1ccc(OC)c(-c2csc3nnc(SCC(=O)Nc4ccc(NC(C)=O)cc4)n23)c1`, the figure is 3.77% (inactive); as for `C=CCC(C(=O)NC(C)c1ccccc1)C(=O)NC(C)c1ccccc1` (configuration not stated), 0.99% (inactive).
With `CCOc1cc(NC(=O)c2ccccn2)c(OCC)cc1NC(=O)c1ccccc1` the figure was 8.84% (inactive); with `CCOc1cc(N2C(=O)CC3CS(=O)(=O)CC32)c(OCC)cc1NC(=O)c1ccccc1` (configuration not stated), -8.08% (inactive).
For the compound `CCCSc1nnc(N)s1`, the inhibition was 14.6% (inactive).
With `CCN1C(=O)c2ccccc2Sc2ccc(C(=O)NCCC(C)C)cc21`, the inhibition is 18.1% (inactive).
On to `CCOC(=O)C1CCCN(S(=O)(=O)Cc2ccc(Cl)cc2)C1` (configuration not stated), for which the inhibition is 5.43% (inactive).
As to `Cc1ccc(NC(=O)C(=O)NN)cc1`, the inhibition was 4.15% (inactive).
`NNC(=O)C(=O)Nc1ccc(Cl)c(Cl)c1`: the inhibition was 4.78% (inactive).
Take `Cc1ccc(N=C2C(=O)Nc3ccc(Br)cc32)cc1`: the inhibition is 4.2% (inactive).
Regarding `COC(=O)CN1C(=O)C(C)(C)Oc2ccc(C(=O)Nc3ccccc3F)cc21`, the inhibition is -0.69% (inactive).
`O=[N+]([O-])c1cc(/C=N\Nc2nc(-c3ccccc3)cs2)ccc1O`: the inhibition is 14.1% (inactive).
For the compound `Cc1csc(N/N=C/c2ccc([N+](=O)[O-])cc2)n1`, the inhibition is 12% (inactive).
Consider `O=C(c1ccc2c(c1)OCCO2)C1CCN(S(=O)(=O)c2ccc(F)cc2)CC1`, for which the inhibition is 0.84% (inactive).
With `S=c1[nH]nc(-c2cc(-c3ccccc3)n[nH]2)n1/N=C/c1cccs1` the figure was 10.5% (inactive); with `Cc1cc(C)n(/N=C/c2c[nH]c3ccccc23)c(=O)c1`, 0.69% (inactive); with `Cc1nnc(C)n1/N=C/c1cccs1`, 13.5% (inactive).
For `Fc1ccc(-c2n[nH]c(=S)n2/N=C/c2c[nH]c3ccccc23)cc1`, the inhibition was 1.41% (inactive).
Turning to `CCCCn1c(O)c(N=NC(=O)c2ccccc2NS(=O)(=O)c2cccs2)c2ccccc21`, the inhibition was 14.3% (inactive).
As for `O=c1ccc(S(=O)(=O)N2CCC(Cc3ccccc3)CC2)c[nH]1`, the figure is 7.63% (inactive).
For the compound `CN(CCNC(=O)CCNC(=O)Cn1ccc2ccccc2c1=O)Cc1ccccc1`, the inhibition is 15.1% (inactive).
As for `Nc1nc(SCc2cccc([N+](=O)[O-])c2)n[nH]1`, the inhibition was 4.99% (inactive).
With `C=CCn1c(SCC(=O)c2ccc(OC)cc2)nnc1-c1cc2cccc(OC)c2o1`, the inhibition was 6.55% (inactive).
With `CCn1c(SCC(=O)OC)nnc1-c1ccc(C)cc1`, the inhibition was 22.5% (inactive).
As for `CCn1c(SCC(=O)c2ccc(C)cc2)nnc1-c1ccncc1`, the figure is 3.96% (inactive).
For the compound `CCn1c(SCC(=O)O)nnc1-c1ccccc1OC`, the inhibition is 1.77% (inactive).
With `C=CCn1c(SCC(=O)Nc2ccc(C(=O)O)cc2)nnc1-c1cccnc1`, the inhibition was 8.53% (inactive).
As for `C=CCn1c(SCC(=O)NC2CCCC2)nnc1-c1cccnc1`, the inhibition was 3.08% (inactive).
With `CCn1c(SCC(=O)C(C)(C)C)nnc1-c1ccccc1OC` the figure was -1.72% (inactive); with `C=CCn1c(SCC(=O)Nc2ccc3c(c2)OCO3)nnc1-c1ccccc1OC`, 1.62% (inactive); with `O=C1OCc2cc(NC(=O)C3CCCCC3)ccc21`, 2.69% (inactive).
Turning to `COc1cccc(-c2cc(CC3(O)CCN(CCCc4ccccc4)CC3)on2)c1`, the inhibition was 8.74% (inactive).
Turning to `Cc1ccc(S(=O)(=O)N2CCN(S(=O)(=O)N(C)C)CC2)c(C)c1`, the inhibition was 3.46% (inactive).
For `COc1ccc(-n2c(C)cc(-c3csc(NC(=O)c4ccc(S(=O)(=O)N(C)C)cc4)n3)c2C)cc1`, the inhibition was 11.5% (inactive).
As for `Cc1c(CC(=O)NCCCC(=O)O)c(=O)oc2cc3oc4c(c3cc12)CCCC4`, the figure is 10% (inactive); as for `CC(C)CCNC(=O)C1CC(=O)N(C2CCCC2)C1` (configuration not stated), -3.66% (inactive).
Take `S=C(NCC1CCCO1)Nc1ccc(Cl)c(Cl)c1` (configuration not stated): the inhibition was 13.5% (inactive).
Consider `Cc1ccc(CCN2CC(C(=O)NCCCN3CCN(C)CC3)CC2=O)cc1` (configuration not stated), for which the inhibition was 3.28% (inactive).
As to `c1ccc(-n2nnnc2-n2nnc3ccccc32)cc1`, the inhibition is 9.04% (inactive).
As for `Cc1cccc2cc3c(nc12)SC(=NCC1CCCO1)N(Cc1ccco1)C3` (configuration not stated), the figure is 26% (inactive); as for `COCCN=C1Sc2nc3ccc(C)cc3cc2CN1Cc1ccco1`, 19.9% (inactive); as for `c1ccc(-c2csc(Nc3ccccn3)n2)cc1`, 9.23% (inactive).
With `Cc1cccc(Nc2nc(-c3ccc(O)c(O)c3)cs2)n1` the figure was 30.3% (inactive).
With `c1ccc(-c2csc(Nc3ncccn3)n2)cc1` the figure was 0.05% (inactive).
In the case of `Oc1ccc(-c2csc(Nc3ncccn3)n2)cc1`, the inhibition was 6.13% (inactive).
Turning to `Oc1ccc(-c2csc(Nc3ccccn3)n2)cc1`, the inhibition is 22.2% (inactive).
Take `Cc1ccc(Nc2nc(-c3ccc(F)cc3)cs2)nc1`: the inhibition is 9.89% (inactive).
As for `Cc1ccnc(Nc2nc(-c3ccc(O)c(O)c3)cs2)c1`, the inhibition was 32.9% (inactive).
As for `Cc1csc(Nc2cccc3ccccc23)n1`, the inhibition was 11.9% (inactive).
Regarding `Cc1c(/C(Cc2ccccc2)=N/O)c2ccccc2n1C`, the inhibition is 15.5% (inactive).
For the compound `COc1ccccc1N(Cc1ccccc1)S(=O)(=O)c1cccc(C(=O)Nc2cc(C)ccn2)c1`, the inhibition is 11.2% (inactive).
As for `O=C(Nc1ccc2c3c(cccc13)CC2)c1ccc(Br)o1`, the inhibition was -1.82% (inactive).
As for `O=C(COC(=O)c1cc(S(=O)(=O)N2CCOCC2)ccc1Cl)Nc1ccc2c(c1)OCO2`, the figure is -0.55% (inactive); as for `O=C(Cn1nnc2ccccc21)NC1CCCCC1`, 7.66% (inactive).
